Bioassay records: PubChem, several laboratories
This is a sample that favours compounds with a hit; in the whole collection about 2.9% have one here.
MEKK3 PB1 HTS: raises or lowers MEK5 binding to the human MEKK3 PB1 domain; Q99759; bead-based flow cytometry, Alexa488-MEK5 binding to MEKK3; actives lie on both sides; 0 = blocked by unlabeled MEK5, 100 = vehicle; binding response (% of control), % at 10 µM; hit rate 1.4% among 290,000;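 active = binding response more than 3 SD above or below the average of its plate-row segment, actives on both sides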;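 note: Alexa488 bead fluorescence after subtracting the streptavidin-only scavenger bead signal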
Target sequence (Q99759 whole entry, looked up, the tested form may be a part): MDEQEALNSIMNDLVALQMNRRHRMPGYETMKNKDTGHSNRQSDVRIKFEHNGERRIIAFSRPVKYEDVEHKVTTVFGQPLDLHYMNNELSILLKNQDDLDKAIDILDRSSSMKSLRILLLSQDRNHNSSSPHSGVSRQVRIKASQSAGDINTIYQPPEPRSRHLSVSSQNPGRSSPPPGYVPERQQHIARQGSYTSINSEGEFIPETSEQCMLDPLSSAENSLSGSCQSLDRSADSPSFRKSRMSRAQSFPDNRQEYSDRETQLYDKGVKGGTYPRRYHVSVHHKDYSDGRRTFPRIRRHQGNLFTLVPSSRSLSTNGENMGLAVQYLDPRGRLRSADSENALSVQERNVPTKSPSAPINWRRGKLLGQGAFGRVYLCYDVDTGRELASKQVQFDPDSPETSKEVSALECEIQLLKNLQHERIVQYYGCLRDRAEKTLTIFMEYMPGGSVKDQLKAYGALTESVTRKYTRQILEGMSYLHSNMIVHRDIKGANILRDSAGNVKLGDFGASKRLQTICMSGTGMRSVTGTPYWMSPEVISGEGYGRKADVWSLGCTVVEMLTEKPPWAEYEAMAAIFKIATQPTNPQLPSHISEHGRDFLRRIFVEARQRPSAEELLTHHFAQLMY
MEKK2wt PB1 HTS: raises or lowers MEK5 binding to wildtype human MEKK2 PB1 domain. Q9Y2U5. bead flow cytometry, Alexa488-MEK5 binding to MEKK2 WT; actives lie on both sides. binding response (% of control), % at 10 µM. hit rate 1.1% among 290,000. AID 1531; in the data active = binding response below about 67% or above about 130%
ABCB6 inh 2: blocks the human ABCB6 transporter | Q9NP58 | K562-ABCB6 porphyrin accumulation, flow cytometry, 1 h; hits give low values | fluorescence ratio to DMSO, % at 10 µM | hit rate 0.19% among 360,000 | AID 602162;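 active = fluorescence ratio to DMSO below 75%, the collection mean minus 3 SD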;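 note: signal is porphyrin accumulated inside mitochondria; 100% equals median channel fluorescence of DMSO control wells; lower ratio means ABCB6 inhibition with less porphyrin fluorescence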
CRFBP-R2 agonist: CRF-BP/CRF-R2 complex agonism; activation, % at 13.2 µM; hit rate 0.46% among 350,000; AID 588473; HEK293 CRF-R2/CRF-BP, calcium dye fluorescence (FLIPR); percent of saturating CRF peptide response;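 active = activation of at least 50%, plus an integration ratio under a set limit after plate pattern correction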;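 note: plate controls were neutral control wells without compound for no effect and CRF at EC100 for full effect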
CRFBP-R2 block: CRF-BP/CRF-R2 complex antagonism; HEK293 CRF-R2/CRF-BP, CRF-induced calcium fluorescence; inhibition, % at 11.8 µM; hit rate 0.59% among 350,000; AID 588475;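 active = inhibition of the ligand-induced calcium signal above about 50% at the single tested concentration, limit read from the data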
MEKK2mut PB1 HTS: signal of MEK5 binding to mutant human MEKK2 PB1 domain | bead flow cytometry, Alexa488-MEK5 binding to MEKK2 mutant | percent response, % at 10 µM | hit rate 0.35% among 290,000 | AID 1530; in the data active = percent response above about 24%, passing the limit was not always enough
ABCB6 inh CP1: blocks the human ABCB6 transporter. shares compounds with ABCB6 inh 2. K562-ABCB6 porphyrin accumulation, flow cytometry, 1 h; hits give low values. ratio response (% of DMSO), % at 10 µM. 700 tested, under 10 active. AID 602430;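 active = repeat-averaged ratio response below 75% of DMSO, the collection mean minus 3 SD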;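 note: median porphyrin fluorescence at 575 nm with 488 nm excitation from mitochondria; lower ratio means less porphyrin signal so ABCB6 inhibition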
K562 vector FC: effect in K562 cells lacking ABCB6, counter-screen | shares compounds with ABCB6 inh 2 | K562 empty-vector cells, flow cytometry fluorescence, 1 h | percent response (fluorescence), % at 100 µM | 25 tested, under 10 active | AID 624484;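 active = compounds whose half-maximal effective concentration is below 100 µM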
* = called active by the depositor; · = no result shown.

SMILES	MEKK3 PB1 HTS	MEKK2wt PB1 HTS	ABCB6 inh 2	CRFBP-R2 agonist	CRFBP-R2 block	MEKK2mut PB1 HTS	ABCB6 inh CP1	others
O=C(COC(=O)c1ccc(Br)cc1)NCc1ccccc1	97.0	103.0	180.0	-3.0	21.2	19.0	·
CCOC(=O)c1ccc(S(=O)(=O)Nc2cc(C(C)(C)C)no2)cc1	94.0	90.0	66.0*	-1.3	14.4	-3.0	99.0
COC(=O)C1C(=O)C2=C(CC1C)NC(C)=C(C(=O)OC(C)C)C2c1ccc(OC)c(O)c1 (stereo not given)	97.0	96.0	73.0*	0.3	23.3	2.0	101.0
O=C(c1ccc(COc2ccccc2Cl)o1)N1N=C(C(F)F)CC1(O)C(F)F (stereo not given)	96.0	94.0	96.0	1.4	7.6	-2.0	100.0
COc1ccc(-c2cc(C(=O)Nc3c(C)nn(Cc4ccccc4)c3C)no2)cc1	103.0	105.0	51.0*	-2.1	13.6	9.0	100.0
Cc1nnc(SCCC(=O)Nc2ccccc2Cl)o1	100.0	102.0	93.0	1.0	11.9	13.0	·
Cc1ccc(C)c(OCc2ccc(C(=O)N3N=C(C(F)F)CC3(O)C(F)F)o2)c1 (stereo not given)	108.0	107.0	63.0*	0.1	-24.2	3.0	95.0
CCn1c(=O)c(=O)[nH]c2cc(C(=O)N(C)Cc3ccc(OC)c(F)c3)ccc21	101.0	97.0	102.0	-0.9	-2.9	7.0	·
COc1ccc(-c2csc(N(CCCN(C)C)C(=O)c3ccccc3F)n2)cc1	99.0	127.0	96.0	-0.2	-14.0	16.0	·
CC(C)(C)Cc1c(-c2ccc(F)cc2)nc2ccc(Cl)cn12	·	·	101.0	1.5	5.9	·	·
COc1ccc(-c2nnc(SCC(=O)N3CCc4ccccc4C3)o2)cc1	97.0	97.0	56.0*	-2.0	7.0	-2.0	101.0
O=C(c1cccs1)c1ccccc1Cc1cccs1	·	·	95.0	-2.9	37.7	·	·
CCOc1cc(-c2sc(Nc3ccccc3)n[n+]2-c2ccc(F)cc2)ccc1OC	102.0	105.0	102.0	-0.2	-2.8	2.0	·
Cn1nc(C(F)(F)F)c(-c2cccc(C(F)(F)F)c2)c1NC(=O)Nc1ccc(F)cc1	88.0	95.0	11.0*	7.0	24.1	-14.0	96.0
COc1ccc(/C=C(\NC(=O)c2ccccc2)C(=O)N/N=C/c2sccc2C)cc1	99.0	101.0	97.0	-2.7	31.9	3.0	·
CCN(CC)CCNc1nc2c(c(=O)n(C)c(=O)n2C)n1C/C=C(/C)Cl	102.0	106.0	73.0*	1.9	-3.7	5.0	100.0
O=C(N/N=C1\C2CN3CCN(C2)CC1(c1ccccc1)C3)c1ccc(F)cc1	97.0	103.0	108.0	-2.3	-3.6	-2.0	·
Cc1ccc(/C=N/NC(=O)Cn2nnc(N)n2)cc1	92.0	94.0	105.0	0.5	-2.3	-10.0	·
OCCNc1c2ccccc2nc2c(F)c(F)c(F)c(F)c12	111.0	107.0	71.0*	69.0*	-113.3	1.0	109.0
Cc1cc(NS(=O)(=O)c2ccc(NC(=O)c3c(F)c(F)c(F)c(F)c3F)cc2)nc(C)n1	103.0	109.0	106.0	1.1	-2.6	8.0	·
Cc1cc(C(=O)NCCN2CCN(c3cccc(Cl)c3)CC2)n(-c2ccccc2)n1	108.0	124.0	97.0	-3.3	-6.6	12.0	·
COc1ccccc1N=Cc1c(C)[nH]n(-c2ccc(C)cc2C)c1=O	97.0	81.0	101.0	0.7	4.7	-13.0	·
Cc1cc(S(=O)(=O)NC2CCCCC2)ccc1OCC(=O)NCC1CCCO1 (stereo not given)	99.0	102.0	73.0*	-4.6	57.1*	2.0	99.0
O=C(C1CCCCC1)N1CCC(c2nc3c(nnn3Cc3c(F)cccc3Cl)c(=O)[nH]2)CC1	106.0	98.0	104.0	0.3	-5.5	3.0	101.0
COc1ccc(Cl)cc1N/C(N)=N/c1nc(CSc2ccc(C)cc2)cc(=O)[nH]1	104.0	103.0	106.0	-1.0	-9.5	2.0	·
SMILES	MEKK3 PB1 HTS	MEKK2wt PB1 HTS	ABCB6 inh 2	CRFBP-R2 agonist	CRFBP-R2 block	MEKK2mut PB1 HTS	ABCB6 inh CP1	others
NC(=S)Cc1nc2n(n1)Cc1ccccc1-2	104.0	105.0	70.0*	3.5	-16.1	8.0	99.0
O=C(CSc1nnc(-c2ccccc2)o1)N1CCc2ccccc2C1	101.0	102.0	93.0	-0.6	-1.5	-3.0	·
CCOc1cc(C(=O)NC2CC(C)(C)NC(C)(C)C2)cc(OCC)c1OCC	110.0	112.0	96.0	-1.0	-1.6	6.0	·
Cc1cc(C)cc(N(CC(=O)NCC2CCCO2)C(=O)CCC(=O)Nc2nccs2)c1 (stereo not given)	99.0	101.0	109.0	0.5	4.9	1.0	·
CC1Nc2ncnc(N3CCN(c4ccccc4)CC3)c2N(Cc2ccc(Br)cc2)C1=O (stereo not given)	·	·	93.0	-0.4	-18.1	·	·
CCOC(=O)c1csc(NC(=O)CN2CCOCC2)n1	85.0	91.0	97.0	2.9	4.8	-5.0	·
O=C(COC(=O)c1ccc2c(c1)OCO2)Nc1ccccc1Cl	·	·	94.0	-0.5	-7.3	·	·
COc1ccc(-c2ccc(C(=O)NCc3ccncc3)c3occc23)c(C)c1	·	·	69.0*	·	·	·	98.0
Cc1ccnc(NC(=O)c2ccc(NS(=O)(=O)/C=C/c3ccccc3)cc2)c1	·	·	95.0	-0.6	-3.5	·	·
Cn1c(=O)[nH]c(=O)c2c1nc(Sc1ccccc1)n2CCc1ccccc1	100.0	99.0	97.0	0.0	-0.8	5.0	·
CC(OC(=O)CNC(=O)c1ccc(Cl)cc1)C(=O)NC1CCCCC1C (stereo not given)	·	·	85.0	-2.5	-5.1	·	·
Cn1ccnc1C(O)c1ccccc1 (stereo not given)	102.0	102.0	101.0	1.8	-21.0	1.0	·
O=C(CN1C(=O)NC2(CCCC2)C1=O)Nc1cccc(Cl)c1	101.0	99.0	101.0	1.9	-11.9	-1.0	·
Cc1ccc(OCC(=O)Nc2ccncc2)cc1C	·	·	74.0*	-0.1	-0.7	·	99.0
CCOc1ccc2nc(SCC(=O)NCc3ccccc3OC)[nH]c2c1	104.0	108.0	72.0*	-1.3	-1.1	7.0	103.0
Fc1ccccc1Nc1nc2ccccc2o1	101.0	104.0	96.0	-0.4	2.6	5.0	·
